The source of these data is the supplement of paper PMC6522484.

Values joined by “and” are separate entries in the source; they are usually repeats but may differ in a detail not shown here. Equal values may be shown once. ± gives the standard deviation of the averaged measurements.

In experiment [1] the test system is DLD1. The experiment can be described thus: cell viability (CellTiter-Glo) relative to plate median (fraction of plate median); higher = more viable cells. Particulars: 5 µM; treatment time 24 h; reporter: 7TFP. In a few lines: (§1)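 Colorectal cancer lines with stably integrated lentiviral TCF/Wnt firefly luciferase reporters received library compounds at a final 5 µM, 24 h after seeding into 384-well plates, for a 24 h exposure. Reported figures are plate-median-normalised firefly luciferase or CellTiterGlo luminescence per well. They average two independent replicates.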
For orientation: ATP-based viability assays read luminescence as a measure of living cells.

Another experiment deals with HCT116. The description is as above. The note with it: 5 µM; treatment time 24 h; reporter: TCF4/Wnt. The procedure, abridged: as §1
Experiment [2] concerns SW480. The description is as above. Particulars: 5 µM; treatment time 24 h; reporter: 7TFP. In a few lines:
as §1

In experiment [3] the test system is DLD1. The experiment can be described thus: TCF/Wnt firefly luciferase reporter signal relative to plate median (fraction of plate median); higher = higher Wnt reporter signal. Particulars: 5 µM; treatment time 24 h; reporter: 7TFP. The procedure, abridged:
as §1
(In general: A reporter such as luciferase makes a cellular process visible.)

Experiment [4] has as its system SW480. The description is as above. Particulars: 5 µM; treatment time 24 h; reporter: 7TFP. In a few lines: as §1

In the case of `CS(=O)(=O)c1ccc(C2=C(c3ccccc3)C(=O)OC2)cc1`, the cell viability was determined as 1 ± 0.037 in the experiment on DLD1 [1], 1.04 ± 0.042 in the experiment on HCT116 and 0.9705 ± 0.0035 in the experiment with SW480 [2]. Moreover, the “TCF/Wnt firefly luciferase reporter signal” value turned out to be 1.19 ± 0.092 with DLD1 [3] and 1.05 ± 0.071 in the experiment on SW480 [4].
Turning to `O=C(Nc1ccc(C(=O)O)c(O)c1)c1ccccc1`, the cell viability stood at 1.065 ± 0.0071 in the experiment on DLD1 [1], 0.924 ± 0.011 with HCT116 and 1.01 ± 0.032 in the experiment with SW480 [2]. The “TCF/Wnt firefly luciferase reporter signal” value was found to be 0.83 ± 0.016 in the experiment on DLD1 [3] and 1.07 ± 0.05 with SW480 [4].
On to `CC1(C)S[C@@H]2[C@H](NC(=O)[C@H](NC(=O)N3CCNC3=O)c3ccccc3)C(=O)N2[C@H]1C(=O)O`, for which the cell viability worked out at 1.07 ± 0.014 in the experiment on DLD1 [1], 0.988 ± 0.0042 in the experiment on HCT116 and 0.956 ± 0.046 with SW480 [2]. In addition, the “TCF/Wnt firefly luciferase reporter signal” value was 0.903 ± 0.0099 in the experiment on DLD1 [3] and 0.919 ± 0.053 in the experiment with SW480 [4].
In the case of `N#Cc1ccc2c(c1)N(CCCN1CCC(O)CC1)c1ccccc1S2`, the cell viability stood at 0.991 ± 0.07 in the experiment on DLD1 [1], 0.931 ± 0.053 in the experiment with HCT116 and 1.01 ± 0.069 in the experiment on SW480 [2]. Further, the “TCF/Wnt firefly luciferase reporter signal” value in the experiment with DLD1 [3] was 0.981 ± 0.056; with SW480 [4] it was 1.05 ± 0.071.
The like results for `CCCC(C(=O)OCCN(CC)CC)(c1ccccc1)c1ccccc1` were, in that order, 1.03 ± 0.098, 0.972 ± 0.04, 1.03 ± 0.028, 1.22 ± 0.22 and 1.06.
The like results for `CN[C@@H]1[C@@H](O)[C@@H](O[C@@H]2[C@@H](O)[C@H](O[C@H]3OC(CN)=CC[C@H]3N)[C@@H](N)C[C@H]2N)OC[C@]1(C)O` were, in that order, 1.04, 0.9635 ± 0.0092, 1.07 ± 0.042, 0.933 ± 0.17 and 0.97 ± 0.085.
For `COc1ccc2cc1Oc1ccc(cc1)C[C@H]1c3cc(c(OC)cc3CCN1C)Oc1c(OC)c(OC)cc3c1[C@H](C2)N(C)CC3` the same measures were 1.04 ± 0.13, 0.897 ± 0.15, 1.215 ± 0.0071, 0.948 ± 0.025 and 0.889 ± 0.071.
As to `O=c1cc(-c2cc(O)c(O)c(O)c2)oc2cc(O)cc(O)c12`, the cell viability with DLD1 [1] was determined as 1.02 ± 0.014; in the experiment on HCT116, 1.06 ± 0.057; in the experiment with SW480 [2], 0.943 ± 0.031. Besides, the “TCF/Wnt firefly luciferase reporter signal” value came out at 1 ± 0.057 in the experiment on DLD1 [3] and 0.952 ± 0.059 in the experiment on SW480 [4].
With `CC1(C)CC23C(=O)CCC(O)C2(C)CCC13` (stereo not given), the cell viability was 1.05 ± 0.15 in the experiment on DLD1 [1], 1.065 ± 0.0071 in the experiment on HCT116 and 1.01 ± 0.049 in the experiment on SW480 [2]. The results for the “TCF/Wnt firefly luciferase reporter signal” value with DLD1 [3] and with SW480 [4] were 0.942 ± 0.11 and 1.04 ± 0.074, respectively.
For `CCCOc1ccccc1-c1nc2[nH]nnc2c(=O)[nH]1` the same measures were 0.985 ± 0.035, 0.973 ± 0.14, 0.909 ± 0.058, 1.01 ± 0.064 and 0.951 ± 0.084.
The like results for `CC(=O)O[C@H]1CC[C@]2(C)C3=CC(=O)[C@@]4(C)C(C[C@@H]5OC6(OCC(C)CC6Br)[C@@H](C)[C@@H]54)C3CC[C@H]2C1` (stereo partly drawn) [3beta-ACETOXY-23-BROMO-ISOALLOSPIROST-9 (11)-ENE-12-ONE] were, in that order, 1.04 ± 0.042, 1.11 ± 0.092, 1.03 ± 0.05, 1.12 ± 0.099 and 1.1 ± 0.035.
Regarding `Oc1cc2c(cc1O)C(c1ccccc1)CNCC2` (stereo not given), the cell viability in the experiment on DLD1 [1] stood at 0.981 ± 0.019; with HCT116, 0.944 ± 0.05; in the experiment on SW480 [2], 0.934 ± 0.025. Also, the “TCF/Wnt firefly luciferase reporter signal” value with DLD1 [3] was determined as 1.08 ± 0.05; in the experiment with SW480 [4], 1.05 ± 0.064.
Take `C[C@H](CCC(=O)O)[C@H]1CC[C@H]2[C@@H]3[C@H](O)C[C@@H]4C[C@H](O)CC[C@]4(C)[C@H]3CC[C@]12C`: the results for the cell viability in the experiment with DLD1 [1], in the experiment with HCT116 and with SW480 [2] were 1 ± 0.021, 1.01 ± 0.22 and 1.025 ± 0.0071, respectively. Also, the figures for the “TCF/Wnt firefly luciferase reporter signal” value in the experiment with DLD1 [3] and in the experiment on SW480 [4] were 0.949 ± 0.038 and 1.1 ± 0.028, respectively.
As for `O=C1c2ccccc2C(=O)c2c1ccc(O)c2O`, the cell viability is 1.01 ± 0.074 in the experiment on DLD1 [1], 1.05 ± 0.13 in the experiment with HCT116 and 0.983 ± 0.053 with SW480 [2]. Besides, the figures for the “TCF/Wnt firefly luciferase reporter signal” value with DLD1 [3] and with SW480 [4] were 1.09 ± 0.11 and 1.1 ± 0.13, respectively.
For `NCc1ccc(S(N)(=O)=O)cc1` the same measures were 0.962 ± 0.023, 1 ± 0.069, 0.991 ± 0.042, 1.03 ± 0.17 and 1.12 ± 0.078.
The like results for `CCC[C@@H]1C[C@@H](C(=O)N[C@@H]([C@H]2O[C@H](SC)[C@H](O)[C@@H](O)[C@H]2O)[C@@H](C)O)N(C)C1` were, in that order, 1.05 ± 0.12, 1.03 ± 0.021, 1.035 ± 0.0071, 0.934 ± 0.015 and 1.04 ± 0.083.
With `CN(C)CCOC(c1ccccc1)c1ccccc1`, the cell viability was determined as 1.04 ± 0.028 in the experiment on DLD1 [1], 1.06 ± 0.092 in the experiment with HCT116 and 0.955 ± 0.013 with SW480 [2]. Besides, the “TCF/Wnt firefly luciferase reporter signal” value was found to be 1.2 with DLD1 [3] and 1.19 ± 0.085 with SW480 [4].
For `CC(=O)OCC[N+](C)(C)C` the same measures were 0.987 ± 0.15, 0.998 ± 0.059, 0.982 ± 0.014, 1.01 ± 0.023 and 0.992 ± 0.012.
For `C#CC1(O)CC[C@H]2[C@@H]3CCC4=CC(=O)CC[C@@H]4[C@H]3CC[C@@]21CC` (mixture of isomers) the same measures were 0.925 ± 0.0014, 0.875 ± 0.018, 0.957 ± 0.026, 1.14 ± 0.028 and 1.14 ± 0.035.
The like results for `COc1c(-c2coc3cc4c(cc3c2=O)CC(OC(C)=O)C(C)(C)O4)ccc2c1C=CC(C)(C)O2` (stereo not given) were, in that order, 0.961 ± 0.0085, 0.887 ± 0.077, 1.01 ± 0.045, 1.01 ± 0.32 and 1.1 ± 0.16.
With `CN1[C@@H]2CC[C@H]1C[C@@H](OC(c1ccccc1)c1ccccc1)C2`, the cell viability in the experiment with DLD1 [1] is 1.03 ± 0.014; with HCT116 it was 1.12 ± 0.014; in the experiment with SW480 [2] it was 1.05 ± 0.05. Besides, the “TCF/Wnt firefly luciferase reporter signal” value stood at 0.929 ± 0.16 in the experiment on DLD1 [3] and 0.982 ± 0.12 with SW480 [4].
For `CC(=O)O[C@@H]1CC[C@@]2(C)C(C[C@@H](OC(C)=O)[C@@]3(C)C4=CC(=O)O[C@@H](c5ccoc5)[C@]4(C)CCC23)C1(C)C` (stereo partly drawn) [3alpha-ACETOXYDIHYDRODEOXYGEDUNIN] the same measures were 1 ± 0.021, 1.04 ± 0.11, 0.956 ± 0.026, 1.25 ± 0.22 and 1.11 ± 0.028.
On to `Oc1cc(O)c2c(c1)O[C@H](c1ccc(O)c(O)c1)[C@H](O)C2`, for which the cell viability in the experiment with DLD1 [1] was 0.953 and 0.936; in the experiment with HCT116, 1.03 and 0.956; in the experiment with SW480 [2], 1.01 and 1.06. The “TCF/Wnt firefly luciferase reporter signal” value with DLD1 [3] is 0.934 and 1.07; with SW480 [4], 0.985 and 1.08.
As for `COc1ccc(-c2oc3cc(OC)c(OC)c(OC)c3c(=O)c2OC)cc1OC`, the cell viability was determined as 0.952 ± 0.028 in the experiment with DLD1 [1], 1.1 ± 0.014 with HCT116 and 1.06 ± 0.092 in the experiment on SW480 [2]. The entries for the “TCF/Wnt firefly luciferase reporter signal” value in the experiment on DLD1 [3] and with SW480 [4] were 0.986 ± 0.049 and 1.06 ± 0.17, respectively.
For `CC(=O)c1oc2cc3[nH]c(=O)cc(C)c3cc2c1C` [2-Acetyl-3,5-dimethylfuro[3,2-g]quinolin-7-one (VFT-05)] the same measures were 0.8435 ± 0.0035, 0.998 ± 0.059, 0.885 ± 0.0092, 0.8825 ± 0.0035 and 0.979 ± 0.072.
As to `CN1CCc2c(c3ccccc3n2Cc2ccccc2)C1`, the cell viability turned out to be 1.01 ± 0.051 in the experiment with DLD1 [1], 1.01 ± 0.029 with HCT116 and 1.04 ± 0.035 in the experiment on SW480 [2]. Besides, the entries for the “TCF/Wnt firefly luciferase reporter signal” value with DLD1 [3] and in the experiment on SW480 [4] were 1.05 ± 0.1 and 0.961 ± 0.14, respectively.
As for `Nc1nc(/C(=C/CC(=O)O)C(=O)N[C@@H]2C(=O)N3C(C(=O)O)=CCS[C@H]23)cs1`, the cell viability with DLD1 [1] was determined as 0.988 ± 0.06; in the experiment with HCT116 it was 1.03 ± 0.021; in the experiment on SW480 [2], 0.985 ± 0.0042. Also, the figures for the “TCF/Wnt firefly luciferase reporter signal” value in the experiment with DLD1 [3] and in the experiment with SW480 [4] were 1.13 ± 0.22 and 1.01 ± 0.052, respectively.
For `CCCCCCCC/C=C/CCCCCCCCOP(=O)([O-])OCC[N+](C)(C)C` the same measures were 0.984 ± 0.052, 0.886 ± 0.2, 1.02 ± 0.03, 0.986 ± 0.034 and 0.982 ± 0.018.
For `CC(=O)Oc1ccccc1C(=O)O` the same measures were 1.01 ± 0.035, 1.02 ± 0.031, 1.025 ± 0.0071, 1.05 ± 0.014 and 0.97 ± 0.14.
